SMILES strings stand for the structures. Among all 350,000 compounds or so, about 1,100 (0.31%) were called active. No stated cut-off is given here; in the data, active means activation above about 50%; inactive means the rest. Shown is part of a subset that was picked to be rich in actives.

For the assay, the target named is Endoribonuclease toxin MazF (Escherichia coli (strain K12)) (UniProt P0AE70). The assay can be described thus: activators of E. coli MazEF toxin-antitoxin RNase, primary screen, biochemical, fluorescence, uHTS (AID 504720). As to conditions: FAM/BHQ RNA-DNA oligo cleavage fluorescence, 5 h, at 20 µM, active compounds read high.
Chain of Endoribonuclease toxin MazF (Escherichia coli (strain K12)) (P0AE70 whole entry, looked up): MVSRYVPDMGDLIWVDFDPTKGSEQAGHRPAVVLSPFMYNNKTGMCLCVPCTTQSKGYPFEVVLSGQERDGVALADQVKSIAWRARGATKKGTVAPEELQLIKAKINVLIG
As to `COC(C/C=C/C(=O)[C@@H](C)OCc1ccccc1)OC`, the activation was -1.24% (inactive). The figure for `CC(=O)c1ccc(N2CCN(CC(=O)Nc3ccccc3N3CCOCC3)CC2)cc1` is 4.75% (inactive).

Consider `CC(C(=O)NC1CCS(=O)(=O)C1)N1C(=O)/C(=C/c2ccc(Cl)cc2)SC1=S` (stereo not given), for which the activation was 0.406% (inactive). The figure for `Cc1ccc(CN2C(=O)N/C(=C/c3cc(C)n(-c4ccccn4)c3C)C2=O)cc1` is -15.4% (inactive). Then `COc1ccc(NC(=O)c2oc3ccc(S(=O)(=O)N4CCOCC4)cc3c2C)cc1`, with 8.57% (inactive); and `O=C(Nc1ncc2c(n1)-c1ccccc1OC2)c1ccc(Cl)cc1`, with 3.08% (inactive). The figure for `CCOc1ccc(C(C(=O)NCCOC)N(CCOC)C(=O)CCC(=O)Nc2ccccn2)cc1` (stereo not given) is -1.66% (inactive); for `Cc1nc(Nc2ccccc2F)c2nnn(Cc3ccccc3Cl)c2n1` it is 61.6% (active); for `CC(C)N(C(=O)COC(=O)c1ccccc1C(=O)N1CCN(c2ccc(F)cc2)CC1)C(C)C` it is 5.64% (inactive).

Turning to `CCc1nc(Nc2ccc3nccnc3c2)c2oc3ccccc3c2n1`, the activation is 92.8% (active). Then `O=C(NNC(=S)Nc1ccc(F)cc1)[C@H]1C[C@@H]1c1ccccc1`, with 12.2% (inactive); and `c1ccc(-c2cn3c(n2)CCc2ccc4cccnc4c2-3)cc1`, with 4.41% (inactive); and `CCOC(=O)N1CCN(C(=O)c2ccc3nc4cc(Cl)ccc4c(=O)n3c2)CC1`, with -2.93% (inactive).

Take `CCCCn1c(N)c(N(CC(C)C)C(=O)c2ccc(-n3c(C)ccc3C)cc2)c(=O)[nH]c1=O`: the activation was -0.38% (inactive). The figure for `COc1cc(N2CCCC2)c(OC)cc1/C=C(/C#N)c1cccc(Br)c1` is -128% (inactive). The figure for `Cn1c2ccccc2n2c(=O)c(=O)n(CC(=O)c3ccc(F)cc3)nc12` is -20.6% (inactive); for `CCn1c(/C=C/c2ccc([N+](=O)[O-])o2)nc2ccccc2c1=O` it is 1270% (active); for `COCCCNc1nc2c(-c3cccc(C)c3)nnn2c2ccc(Cl)cc12` it is 6.31% (inactive). Regarding `CSc1ccccc1C(=O)OCC(=O)N1CCN(C(C)=O)CC1`, the activation was 1.11% (inactive). Then `CN(C)c1ccc(Nc2c3c4c(cccc4n(C)c2=O)C(=O)c2ccccc2-3)cc1`, with 178% (active).

`CCCCN(CC(=O)Nc1cccc(S(=O)(=O)N2CCCC2)c1)Cc1nc2ccccc2c(=O)[nH]1`: the activation was -2.27% (inactive). As for `CCN(CC)CCOc1ccc2c(c1)C(=NNC(=O)c1ccccn1)c1cc(OCCN(CC)CC)ccc1-2`, the activation is -0.85% (inactive).

Regarding `CC(C)(C)N(Cc1ccccc1)C(=O)COC(=O)CCc1c[nH]c2ccccc12`, the activation was 5.36% (inactive). `O=C(NCc1cccc(Cl)c1)C1=CC=CN2CCS(=O)(=O)N=C12`: the activation is -3.56% (inactive). The figure for `CCCCCCNCCn1cnc2c(N)ncnc21` is 2.79% (inactive).

These data come from PubChem BioAssay AID504720 (Sanford-Burnham Center for Chemical Genomics, 2011).
